The text below walks through data of PubChem BioAssay.

Molecules are shown by their SMILES. Inconclusive results are not listed. The source made the active and inactive calls.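 How the source made its calls, unless noted: active means compound raises insulin release from rat beta cells at 5 mM glucose, no numeric limit stated; inactive means the rest.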

The nature of experiment [1]: stimulators of nuclear beta-catenin in C2C12, primary screen, imaging, WNT3A-conditioned medium, mouse C2C12, NPC library (AID 1117326; in the data active means nuclear beta-catenin stimulation mostly above about 4.2%, no sharp cut-off; inactive means mostly below about 10%). The following applies: stronger effect = higher value.
Experiment [2] can be described thus: stimulators of insulin release from INS-1E, primary screen, cell-based, 5 mM glucose, NPC library (AID 1117329). The following applies: rat INS-1E insulin secretion, at 10 µM, stronger effect = higher value.
Experiment [3] in a line: growth inhibition of GSK3B-pretreated HCT116 cells – cell-based, CellTiter-Glo, 0.2 to 20 µM (AID 1117336;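 active means compounds lowering colon cancer cell viability after pretreatment blocking the GSK3B kinase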). Particulars: HCT116 viability after GSK3B inhibitor, at 20 µM, stronger effect = higher value. A general note: ATP-based viability assays read luminescence as a measure of living cells.
A short description of experiment [4]: glucagon-like peptide 1 release enhancers, primary assay, NCI-H716 cell line, NPC library (AID 1117341;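 active means compound raises GLP1 secretion from the human gut endocrine cells, with no numeric limit stated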). Particulars: NCI-H716 cells, at 10 µM, stronger effect = higher value.
Experiment [5] can be described thus: HCT116 colon cancer cell growth inhibition, primary screen, CellTiter-Glo luminescence, NPC library (AID 1117342;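 active means compounds that lower survival of HCT116 colon cancer cells in the luminescence readout, no numeric limit stated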). The following applies: at 20 µM (top of the series).
Experiment [6] can be described thus: CellTiter-Glo luminescent readout of SW480 viability loss, NPC library primary (AID 1117343;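 active means compounds that lower viability of the colon cancer cells in the luminescence readout, with no numeric limit stated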). Particulars: CellTiter-Glo luminescence; at 20 µM (top of the series) unless noted.
Experiment [7] can be described thus: decreased DLD-1 cellular survival, CellTiter-Glo luminescent readout, NPC compound collection, primary HTS (AID 1117346;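 active means compounds that lower survival of DLD-1 colon cancer cells in the luminescence readout, no cutoff given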). Particulars: DLD-1 viability, CellTiter-Glo luminescence; at 20 µM (top of the series).
Experiment [8] is described as follows: sensitizers of A549 cells to miR-34 induction, primary screen, imaging, A549 dox-inducible miR-34, nuclei and caspase counts (AID 1347080;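 active means compounds whose cell count with miR-34 switched on is under 0.7 times the count with it off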). The following applies: A549 miR-34 inducible, Hoechst nuclei count, 48 h.
Experiment [9] concerns the target NAD(+) hydrolase SARM1 (Homo sapiens) (UniProt Q6SZW1). As to the kind of experiment: SARM1 TIR NADase inhibitors, cell lysate, NAD-Glo luminescence (AID 1508614;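 active means compound whose remaining NAD level is above about 45 nM, limit read from the data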). The following applies: SAM-TIR HEK293T lysate NADase, at 1 µM, stronger effect = higher value.
The target of experiment [10] is ATP-dependent translocase ABCB1 (Homo sapiens) (UniProt P08183). As to the kind of experiment: MDR1 (ABCB1) efflux transporter inhibition, cell-based (AID 377; in the data active means fluorescence slope change above about 50%). Particulars: MDR1-expressing cells, fluorescent substrate accumulation slope; stronger effect = higher value; concentration not given here.
A short description of experiment [11]: inhibition of endothelial tube formation, primary screen, imaging, VEGF stimulated, CD31 staining, tube area, NPC library (AID 1117340;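 active means compound that reduces growth-factor-driven endothelial tube area in a mixed cell culture, no cutoff stated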). Particulars: VEGF-stimulated ADSC/ECFC co-culture, at 10 µM, stronger effect = higher value.
In experiment [12] the target is Mitogen-activated protein kinase 7 (Homo sapiens) (UniProt Q13164). The experiment can be described thus: ERK5 transactivation activators in reporter cells, primary screen, cell-based, HTS (AID 1508626;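 active means luciferase signal above three times the same-plate solvent-only control wells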;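 further: luciferase driven by Gal4-ERK5 fusion binding five Gal4 sites before minimal TATA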). The following applies: HeLa Gal4-ERK5 transactivation, 18 h, at 5 µM, stronger effect = higher value.
Chain of Mitogen-activated protein kinase 7 (Homo sapiens) (Q13164 whole entry, looked up, the tested form may be a part): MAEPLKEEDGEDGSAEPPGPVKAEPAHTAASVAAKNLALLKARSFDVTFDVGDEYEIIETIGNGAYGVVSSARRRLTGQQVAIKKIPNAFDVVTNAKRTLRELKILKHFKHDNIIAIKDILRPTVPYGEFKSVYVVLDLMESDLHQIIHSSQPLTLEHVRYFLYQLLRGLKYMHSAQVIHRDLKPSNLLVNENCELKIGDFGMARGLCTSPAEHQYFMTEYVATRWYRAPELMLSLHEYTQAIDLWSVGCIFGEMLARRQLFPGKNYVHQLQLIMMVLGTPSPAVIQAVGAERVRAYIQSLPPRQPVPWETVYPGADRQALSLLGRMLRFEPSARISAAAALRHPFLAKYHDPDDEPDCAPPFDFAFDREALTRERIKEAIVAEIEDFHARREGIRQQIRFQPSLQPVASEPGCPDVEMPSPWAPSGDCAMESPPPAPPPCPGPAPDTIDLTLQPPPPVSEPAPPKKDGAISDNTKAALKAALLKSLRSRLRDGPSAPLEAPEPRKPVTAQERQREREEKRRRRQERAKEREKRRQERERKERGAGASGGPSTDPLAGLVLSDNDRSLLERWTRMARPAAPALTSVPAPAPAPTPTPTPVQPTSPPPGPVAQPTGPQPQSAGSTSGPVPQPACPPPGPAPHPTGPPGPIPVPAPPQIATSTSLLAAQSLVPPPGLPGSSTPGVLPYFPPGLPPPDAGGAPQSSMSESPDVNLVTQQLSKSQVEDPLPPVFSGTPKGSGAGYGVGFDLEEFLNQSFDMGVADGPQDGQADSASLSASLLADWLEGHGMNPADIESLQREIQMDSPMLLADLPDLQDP

Chain of NAD(+) hydrolase SARM1 (Homo sapiens) (Q6SZW1 whole entry, looked up): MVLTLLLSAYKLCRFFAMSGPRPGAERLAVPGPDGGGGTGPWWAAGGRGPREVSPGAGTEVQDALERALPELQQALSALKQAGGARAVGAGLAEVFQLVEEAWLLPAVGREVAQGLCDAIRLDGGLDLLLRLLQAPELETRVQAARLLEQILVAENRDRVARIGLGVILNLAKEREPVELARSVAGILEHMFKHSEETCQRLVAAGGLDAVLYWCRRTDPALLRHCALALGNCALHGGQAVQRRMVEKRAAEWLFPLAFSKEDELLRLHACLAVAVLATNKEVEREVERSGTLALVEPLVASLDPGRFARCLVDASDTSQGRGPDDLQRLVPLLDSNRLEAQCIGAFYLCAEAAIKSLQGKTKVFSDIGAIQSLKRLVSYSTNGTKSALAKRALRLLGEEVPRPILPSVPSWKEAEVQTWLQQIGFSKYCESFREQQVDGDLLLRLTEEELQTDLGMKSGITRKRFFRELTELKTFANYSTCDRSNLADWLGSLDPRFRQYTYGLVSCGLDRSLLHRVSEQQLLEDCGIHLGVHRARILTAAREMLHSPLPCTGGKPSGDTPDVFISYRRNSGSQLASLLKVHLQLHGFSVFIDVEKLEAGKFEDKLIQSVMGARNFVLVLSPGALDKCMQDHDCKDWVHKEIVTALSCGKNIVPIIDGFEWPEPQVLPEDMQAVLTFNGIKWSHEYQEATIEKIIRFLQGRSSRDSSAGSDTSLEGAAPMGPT
Chain of ATP-dependent translocase ABCB1 (Homo sapiens) (P08183 whole entry, looked up): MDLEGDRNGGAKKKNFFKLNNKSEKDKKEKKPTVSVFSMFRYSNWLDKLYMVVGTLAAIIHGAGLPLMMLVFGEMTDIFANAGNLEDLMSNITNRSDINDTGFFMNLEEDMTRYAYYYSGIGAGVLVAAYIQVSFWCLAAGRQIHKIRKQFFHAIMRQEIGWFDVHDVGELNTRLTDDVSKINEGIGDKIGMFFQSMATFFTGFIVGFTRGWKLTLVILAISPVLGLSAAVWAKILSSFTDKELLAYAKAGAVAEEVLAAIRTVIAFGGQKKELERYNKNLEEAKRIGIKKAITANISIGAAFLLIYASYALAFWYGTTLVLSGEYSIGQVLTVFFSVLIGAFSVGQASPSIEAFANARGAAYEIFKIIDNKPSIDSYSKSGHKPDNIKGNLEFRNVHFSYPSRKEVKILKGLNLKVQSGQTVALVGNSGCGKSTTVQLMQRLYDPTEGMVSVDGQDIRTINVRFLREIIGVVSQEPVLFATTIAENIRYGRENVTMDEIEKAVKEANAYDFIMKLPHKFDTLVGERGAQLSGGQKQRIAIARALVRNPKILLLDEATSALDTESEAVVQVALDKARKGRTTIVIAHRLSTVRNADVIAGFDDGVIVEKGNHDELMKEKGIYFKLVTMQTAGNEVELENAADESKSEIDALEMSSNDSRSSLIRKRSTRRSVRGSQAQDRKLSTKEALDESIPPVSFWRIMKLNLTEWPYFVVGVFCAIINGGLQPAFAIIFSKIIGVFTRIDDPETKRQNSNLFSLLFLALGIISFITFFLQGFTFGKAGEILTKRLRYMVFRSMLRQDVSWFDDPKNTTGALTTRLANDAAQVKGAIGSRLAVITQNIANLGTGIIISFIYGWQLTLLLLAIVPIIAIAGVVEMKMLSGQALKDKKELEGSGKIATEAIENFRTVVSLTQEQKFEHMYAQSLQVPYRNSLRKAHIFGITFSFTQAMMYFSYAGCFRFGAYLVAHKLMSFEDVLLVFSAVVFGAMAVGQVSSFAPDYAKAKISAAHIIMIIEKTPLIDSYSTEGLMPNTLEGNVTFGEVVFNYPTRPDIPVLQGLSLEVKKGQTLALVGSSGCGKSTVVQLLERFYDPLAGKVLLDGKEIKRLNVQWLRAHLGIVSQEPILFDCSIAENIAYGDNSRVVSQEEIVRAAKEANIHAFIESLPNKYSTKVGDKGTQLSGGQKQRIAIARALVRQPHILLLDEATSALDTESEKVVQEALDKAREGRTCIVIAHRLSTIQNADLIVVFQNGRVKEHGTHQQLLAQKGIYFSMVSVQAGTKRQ

With `CCN(CC)C(=O)c1cccnc1`, the nuclear beta-catenin stimulation was 2.1% (inactive) in experiment [1] (at 10 µM) and -1% in experiment [1] (stimulation, at 2 µM). Further, in [2], the insulin secretion stimulation is 1.2% (inactive). Moreover, the viability decrease in experiment [3] was 6.1% (inactive). For the same compound, the GLP1 secretion stimulation in experiment [4] is 1.6% (inactive). In addition, the inhibition of viability in [5] was 14.5% (inactive). Further, the figures for the viability decrease (inhibition) in experiment [6] and in experiment [7] were -1.1% (inactive) and 6.2% (inactive), respectively. The fold change in experiment [8] (stronger effect = lower value, cell number ratio, induced over uninduced) is 0.953 (inactive); in [8] (measured here: relative caspase fold change +Dox/-Dox), 0.829. In addition, the cell count in experiment [8] (measured here: total cells with miR-34 induction, stronger effect = lower value) was 8700; in [8] (measured here: total cells without miR-34 induction) it was 9130. Also, the remaining NAD in [9] is 10 nM (inactive).
Consider `CCCCCCCC(=O)OCC(COC(=O)CCCCCCC)OC(=O)CCCCCCC`, for which the nuclear beta-catenin stimulation in experiment [1] (at 10 µM) is -0.5% (inactive); in experiment [1] (stimulation, at 2 µM), -1.9%. Moreover, in [2], the insulin secretion stimulation was 0.2% (inactive). Besides, the GLP1 secretion stimulation in experiment [4] was -5.4% (inactive).
For the compound `O=[N+]([O-])c1cccc(S(=O)(=O)NCCNS(=O)(=O)c2cccc([N+](=O)[O-])c2)c1`, the nuclear beta-catenin stimulation is 0.3% (inactive) in experiment [1] (at 10 µM) and 0.2% in experiment [1] (stimulation, at 2 µM). Further, the insulin secretion stimulation in experiment [2] is -0.55% (inactive). The viability decrease in experiment [3] was 38.9% (inactive). Besides, the GLP1 secretion stimulation in experiment [4] was 3.1% (inactive). In addition, the inhibition of viability in experiment [5] is 7.6% (inactive). The viability decrease (inhibition) in experiment [6] was 6.5% (inactive); in experiment [7] it was 14.5% (inactive).
Consider `C[C@]12CCC(=O)C=C1CC[C@H]1[C@@H]3CC[C@](O)(C(=O)CO)[C@@]3(C)C[C@H](O)[C@@]12F`, for which the fluorescence slope change in experiment [10] was 9.8% (inactive). For the same compound, the nuclear beta-catenin stimulation in [1] (at 10 µM) was -2.1% (inactive); in [1] (stimulation, at 2 µM), -2.1%. For the same compound, the insulin secretion stimulation in experiment [2] was 0.3% (inactive). In addition, the viability decrease in experiment [3] was -81.6% (inactive). The tube area decrease in experiment [11] was 10.3% (inactive). In addition, the GLP1 secretion stimulation in experiment [4] is 0.3% (inactive). In addition, the inhibition of viability in experiment [5] was -8.17% (inactive). The viability decrease (inhibition) in [6] was -20% (inactive); in experiment [7] it was -2% (inactive).
On to `O=C(CCCl)NCCc1ccccc1`, for which the nuclear beta-catenin stimulation is -0.5% (inactive) in experiment [1] (at 10 µM) and 0.2% in experiment [1] (stimulation, at 2 µM). The insulin secretion stimulation in [2] is 1.5% (inactive). The viability decrease in [3] is -9.9% (inactive). The tube area decrease in experiment [11] is -1.9% (inactive). In addition, in experiment [4], the GLP1 secretion stimulation was -1.9% (inactive). Further, the inhibition of viability in [5] was -2.8% (inactive). Moreover, the viability decrease (inhibition) was -1.5% (inactive) in [6] and -7.5% (active) in experiment [7]. The remaining NAD in [9] is 10 nM (inactive).
In the case of `CCCCCCCCCCCCCCCC(=O)OCC=C(C)C=CC=C(C)C=CC1=C(C)CCCC1(C)C`, the nuclear beta-catenin stimulation was -1.5% (inactive) in experiment [1] (at 10 µM) and -0.3% in [1] (stimulation, at 2 µM). In experiment [2], the insulin secretion stimulation is 1.2% (inactive). The GLP1 secretion stimulation in experiment [4] is 2.7% (inactive).
On to `CCCCC(=O)O[C@]1(C(=O)CO)CC[C@H]2[C@@H]3CCC4=CC(=O)CC[C@]4(C)[C@H]3[C@@H](O)C[C@@]21C`, for which the nuclear beta-catenin stimulation was -1.9% (inactive) in experiment [1] (at 10 µM) and 0.1% in [1] (stimulation, at 2 µM). Further, the insulin secretion stimulation in experiment [2] was 1.5% (inactive). In addition, the viability decrease in experiment [3] is -12.8% (inactive). In experiment [11], the tube area decrease was -17.7% (inactive). Besides, the GLP1 secretion stimulation in experiment [4] was -1.5% (inactive). In addition, the inhibition of viability in experiment [5] is 7.7% (inactive). Moreover, the viability decrease (inhibition) in [6] is 6.4% (inactive); in experiment [7], -15.9% (inactive). In addition, the remaining NAD in experiment [9] is 10 nM (inactive). Further, in experiment [12], the luciferase signal is 72 AU (inactive).
Regarding `C/C(=N\O)[C@@H](C)NCC(C)(C)CN[C@H](C)/C(C)=N/O`, the nuclear beta-catenin stimulation is 1.5% (inactive) in experiment [1] (at 10 µM) and -1.3% in experiment [1] (stimulation, at 2 µM). Further, in experiment [2], the insulin secretion stimulation is 1.9% (inactive). Moreover, in experiment [4], the GLP1 secretion stimulation is -8.7% (inactive).
